Most compounds without a hit are left out; they make up all but 6.8% or so of the library.
Spn MK inh: S. pneumoniae mevalonate kinase inhibition | AID 555 | inhibition, % at 10 µM | purified MK, PK/LDH-coupled NADH absorbance 340 nm | actives 0.48% (n = 65,000);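 active means ranked among the strongest by inhibition in the single 10 µM screen, a fixed top-ranked set picked for dose follow-up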
A340 absorber: absorbance at 340 nm; compound absorbance at 340 nm, fold over control; fold change at 10 µM; 65,000 tested, under 10 active; AID 708;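 active means at 10 µM dose, initial 340 nm absorbance at least 2 fold that of control wells; inactive means change under 2 fold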;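 further: initial absorbance extrapolated from kinetic A340 decline of NADH oxidation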
DPM-DC inhibit: S. pneumoniae DPM-DC inhibition | actives 0.49% (n = 65,000) | calls only at 10 µM | purified DPM-DC, PK/LDH coupled NADH fluorescence;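 active means the 320 compounds with the highest percent inhibition in the single-dose primary screen, excluding strongly autofluorescent ones, cut at about 32% in these data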;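 further: kinetic rate of NADH fluorescence loss reporting ADP formed by the decarboxylase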
Autofluor 339: intrinsic fluorescence of library compounds, ex339/em460 – biochemical, MLSMR library, data from DPM-DC assay, artefact control, profiling panel; compound autofluorescence, ex339/em460 nm, NADH buffer; stronger effect = higher value; 1 = no-compound wells, NADH background; fluorescence fold increase at 10 µM; actives 5.5% (n = 65,000); AID 709;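 active means at 10 µM, mean starting fluorescence two-fold or more over control wells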;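 further: signal is the first read of a kinetic run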
NADH coupling: inhibition of NAD/NADH coupling enzymes, library profiling | IC50, µM (series often up to 10 µM), without a hit: at the highest dose inhibition | actives 0.02% (n = 65,000) | coupled PK/LDH NADH assays, four targets;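 active means single-dose screening hits from any of four coupled enzyme assays that gave an IC50 when retested across doses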;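 further: the DPM-DC format reads NADH fluorescence rather than 340 nm absorbance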
PMK inhibit: blocks S. pneumoniae phosphomevalonate kinase | actives 0.49% (n = 65,000) | AID 539 | purified PMK, PK/LDH-coupled NADH absorbance 340 nm | inhibition, % at 10 µM;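 active means top-ranked compounds by inhibition in the single 10 µM screen, taking a fixed number of the strongest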;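 further: 0% = full reaction with DMSO carrier and 100% = background rate without enzyme reaction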
An asterisk follows results filed as active; i = inactive; nt = no result given; + = active, no number.

SMILES | Spn MK inh | A340 absorber | DPM-DC inhibit | Autofluor 339 | NADH coupling | PMK inhibit
CCN(C(=O)c1cc2cc3ccc(C)cc3nc2o1)c1ccc(OC)cc1 | 2.0 | 1.04 | i | 1.23 | 3.0% | 0.0
Cc1nnc(SCC(=O)Nc2nsc(-c3ccccc3)n2)s1 | 14.0 | 1.07 | i | 1.1 | 17.0% | 38.0*
CC(=O)NC1N=C(C)N(c2ccccc2)C1=O (configuration not stated) | 0.0 | 1.06 | i | 1.1 | 9.0% | 28.0*
Cc1ccc(S(=O)(=O)c2c(N)n(NC(=O)C3CC3)c3nc4ccccc4nc23)cc1 | 12.0 | 1.07 | nt | 3.75* | 14.0% | 15.0
Cn1c(/C=N/c2nc3ccccc3[nH]2)nc2ccccc21 | 7.0 | 1.03 | i | 1.16 | 6.0% | 5.0
COc1ccc2[nH]c(=O)c(CN(C(=O)C3CCCO3)c3cccc(C)c3)cc2c1 (configuration not stated) | 8.0 | 1.07 | i | 2.35* | 10.0% | 6.0
CCOC(=O)C1=C(C)NC2=C(C(=O)CC(C)(C)C2)C1c1ccc(N(C)C)cc1 (configuration not stated) | 0.0 | 1 | i | 1.16 | 4.0% | 0.0
COc1ccc(-c2nc(C#N)c(NCC3CCCO3)o2)cc1 (configuration not stated) | 4.0 | 1.06 | nt | 2.27* | 2.0% | 0.0
N=c1c(S(=O)(=O)c2ccccc2)cc2c(=O)n3ccccc3nc2n1Cc1ccco1 | 7.0 | 1.01 | nt | 4.01* | 13.0% | 19.0
COc1ccc(CC(=O)Nc2ccc(N3CCN(c4ccc(OC)cc4)CC3)c(C#N)c2)cc1 | 6.0 | 0.99 | i | 2.16* | 12.0% | 12.0
CSc1nc(NC(C)(C)C)nc(Oc2ccc(=O)[nH]n2)n1 | 6.0 | 0.98 | i | 1.02 | 2.0% | 9.0
COC(=O)c1cc(OC)c(OC)cc1NC(=O)Nc1ccccc1OC | 15.0 | 1.04 | nt | 2.06* | 14.0% | 13.0
Cc1oc2ccc(O)c(CN3CCOCC3)c2c1C(=O)c1ccc(Cl)cc1 | 10.0 | 1.05 | i | 1.11 | 8.0% | 13.0
O=C(NCc1cccs1)C1CCCN(c2nc3ccccc3o2)C1 (configuration not stated) | 10.0 | 0.99 | i | 1.05 | 12.0% | 25.0*
CCN(CC)C(=O)c1cc2c(=O)n3ccccc3nc2s1 | 2.0 | 1.1 | nt | 2.15* | 1.0% | 0.0
CN(C)Cc1nc2ccccc2c(=O)n1Cc1nc(-c2cc3ccccc3o2)cs1 | 4.0 | 1.01 | + | 0.84 | 19.0% | 19.0
CCOc1ccc(C2C=C(c3ccccc3)Nc3ncnn32)cc1 (configuration not stated) | 10.0 | 1.06 | nt | 2.36* | 9.0% | 8.0
Cc1cc(C)c(S(=O)(=O)N2CCN(C)CC2)c(C)c1 | 6.0 | 1 | i | 1.04 | 6.0% | 6.0
c1cc2c3c(cccc3c1)NC1(CCCCCC1)N2 | 11.0 | 1.07 | nt | 3.76* | 9.0% | 7.0
CC(NC(=O)c1ccccc1O)c1ccccc1 (configuration not stated) | 5.0 | 1.07 | nt | 2.22* | 3.0% | 0.0
COC(=O)c1ccccc1NC(=O)c1cc(-c2cccc(OC)c2)on1 | 2.0 | 1.06 | i | 1.44 | 4.0% | 11.0
Cc1cnc(-c2nnc(N(C)C(=O)c3ccncc3)s2)cn1 | 5.0 | 1.05 | i | 1.36 | 5.0% | 11.0
O=C1CCNc2cc3ccccc3cc21 | 9.0 | 1.01 | nt | 2.02* | 3.0% | 0.0
CC(=O)Nc1cccc(NC(=O)CSc2nnc(Cc3cccn3C)n2CCc2ccccc2)c1 | 10.0 | 0.99 | i | 1.1 | 8.0% | 14.0
C/C=C(\C)CN1CCN(c2cc(C)ccc2C)CC1 | 36.0 | 1.08 | i | 1.07 | 12.0% | 0.0
SMILES | Spn MK inh | A340 absorber | DPM-DC inhibit | Autofluor 339 | NADH coupling | PMK inhibit
Cc1ccc(C(=O)C2=C(O)C(=O)N(CCN3CCOCC3)C2c2ccccn2)o1 (configuration not stated) | 4.0 | 1.07 | i | 1.11 | 3.0% | 2.0
CCOC(=O)C(NCc1ccccc1OC)(NC(C)=O)C(F)(F)F (configuration not stated) | 5.0 | 0.99 | i | 1.04 | 2.0% | 11.0
N#CC1=C(N)N(c2ccc(Oc3ccccc3)cc2)C(=O)C1 | 2.0 | 0.99 | i | 1.02 | 3.0% | 12.0
CCOc1ccc2sc(NS(=O)(=O)c3ccc(OC)c(OC)c3)nc2c1 | 5.0 | 1.02 | i | 1.1 | 4.0% | 7.0
CC(C)c1cc(NCCN2CCOCC2)n2c(nc3ccccc32)c1C#N | 3.0 | 1.01 | i | 1.95 | 5.0% | 2.0
CCCCS(=O)(=O)c1sc2nc3c(cc2c1N)CCCC3 | 10.0 | 1.06 | nt | 3.34* | 8.0% | 6.0
Cc1coc2c(C)c3oc(=O)c4c(c3cc12)CCCC4 | 0.0 | 1.04 | i | 1.33 | 1.0% | 2.0
CCC(C)NCC(=O)Nc1ccc(-c2nc3cc(NC(=O)CNC(C)CC)ccc3o2)cc1 (configuration not stated) | 8.0 | 1.16 | nt | 3.72* | 11.0% | 13.0
CCOC(=O)C1C(=O)N(C(=O)c2cncc(Br)c2)CC1c1ccccc1 (configuration not stated) | 7.0 | 1.03 | i | 1.01 | 6.0% | 8.0
Cc1onc(-c2c(F)cccc2Cl)c1C(=O)OCn1nnc2ccccc2c1=O | 6.0 | 1.11 | i | 1.14 | 2.0% | 0.0
Cc1ccc(N(C(C)C(=O)N2CCCCC2)S(C)(=O)=O)cc1C (configuration not stated) | 0.0 | 1 | i | 1.13 | 0.0% | 1.0
Cc1ccccc1Cc1c(C)nc2c(C(=O)N3CCN(Cc4ccc5c(c4)OCO5)CC3)cnn2c1C | 0.0 | 1 | + | 2.26* | 8.0% | 14.0
COc1ccc(-c2cc(C(F)(F)F)nc(SCC(N)=O)n2)cc1 | 9.0 | 1.08 | nt | 3.69* | 11.0% | 13.0
COc1ccc(Cl)cc1NC(=O)c1nc2nc(C)cc(C(F)F)n2n1 | 11.0 | 1.06 | i | 1.18 | 8.0% | 10.0
O=C(CSc1nc2ccccc2c(=O)n1Cc1ccco1)NCc1ccccc1 | 7.0 | 1 | i | 1.04 | 3.0% | 0.0
COC(=O)c1cc2c(ccn2-c2ccc(F)cc2)n1CC(=O)N1CCN(C(=O)c2ccco2)CC1 | 9.0 | 1.05 | nt | 3.51* | 5.0% | 0.0
CN1CCN(CCCNC(=O)c2cc3c(=O)n(C)c4ccccc4c3s2)CC1 | 12.0 | 1.17 | nt | 2.11* | 6.0% | 0.0
O=C(Nc1c(-c2ccccc2)nc2sccn12)c1ccccc1 | 15.0 | 1.03 | i | 1.07 | 18.0% | 40.0*
Nc1cccc(-c2nc3ccc(N)cc3s2)c1 | 11.0 | 1.13 | nt | 3.87* | 11.0% | 11.0
COc1cc(OC)c(C2C(C(=O)N3CCOCC3)=C(C)NC3=C2C(=O)CC(C)(C)C3)cc1OC (configuration not stated) | 6.0 | 1.11 | i | 1.16 | 4.0% | 0.0
O=P(C1=C(N2CCOCC2)/C(=C\c2ccccc2)CC1)(N1CCOCC1)N1CCOCC1 | 1.0 | 1.12 | i | 1.23 | 8.0% | 16.0
O=C(NC1CCCC1)c1cnn2c(C(F)(F)F)cc(-c3ccco3)nc12 | 3.0 | 1.07 | i | 2.92* | 15.0% | 18.0
Cc1ccc(-c2cc(-c3ccc(Cl)cc3)c(C#N)c(N)n2)o1 | 13.0 | 1 | nt | 3.83* | 7.0% | 0.0
COc1cccc2c(=O)c3c(cnn3C)n(C)c12 | 0.0 | 1 | nt | 2.51* | 1.0% | 0.0

Screening results deposited in PubChem BioAssay by SRMLSC.
